This note sets out measurements from PubChem BioAssay (Tox21).

Results filed as inconclusive are left out. Calls of active or inactive are those of the source. Calls come from the whole dose curve; as a rule, active = well fitted cell-killing curve with a large enough effect in the repeat runs; inconclusive = weak or mixed curves, or effect the other way; inactive = flat fitted curve, though single readings scatter.

The test is described as follows: qHTS RealTime-Glo MT Cell Viability Assay in HepG2 cells - 40 hour (AID 1224870). Note: nearly all actives have a fitted effect of over 50% in size. Conditions: RealTime-Glo luminescence; series mostly up to 76.8 µM. The source says:
National Center for Advancing Translational Sciences [NCATS]
NIH Chemical Genomics Center [NCGC]
U.S. Environmental Protection Agency [EPA]
National Institutes of Environmental Health Sciences [NIEHS]
National Toxicology Program [NTP]
U.S. Food and Drug Administration [FDA]
Measure of cell viability is critical in the cell-base assay. Analysis of cell viability is necessary for the characterization of cell responses to cytotoxic drugs and environmental stress. A RealTime-Glo MT Cell Viability Assay to monitor cell viability in real time of continues cell culture during 40 hours of compound treatment was used to screen Tox21 10K library compounds in HepG2 cells. The RealTime-Glo MT Cell Viability Assay is a nonlytic, homogeneous, bioluminescent method to measure cell viability in real time using a simple, plate-based method. The assay involves adding NanoLuc luciferase and a cell-permeant prosubstrate to cells in culture. Viable cells reduce the proprietary prosubstrate to generate a substrate for NanoLuc luciferase. This substrate diffuses from cells into the surrounding culture medium, where it is rapidly used by the NanoLuc Enzyme to produce a luminescent signal. The signal correlates with the number of viable cells, making the assay well suited for cytotoxicity studies.
Tox21 Assay Protocol Summary:
The mixture of HepG2 cell suspension and reagents were dispensed at 600cells/6 ul/well in 1536-well tissue culture treated black solid bottom plates using a Multidrop dispenser. After the assay plates were incubated at a 37 C/5% CO2 incubator for 5 hours, 23 nL of compounds dissolved in DMSO, positive and negative controls was transferred to the assay plate by a pintool work station. The plates were incubated at 37 C for 40 hours. The luminescence intensity were measured at 0h, 8h, 16h, 24h, 32h and 40h time points using ViewLux plate reader during compound treatment.
Consider `Cc1occc(=O)c1O`, for which the compound was classed as inactive.
With `CC1=CC(=O)NS(=O)(=O)O1` the entry was “inactive”; with `CC(=O)Nc1ccccc1`, “inactive”.
The value for `O=S1(=O)CC=CC1` was “inactive”; that for `CC1CCC2CC1C2(C)C` (stereo not given) was “inactive”.
With `Nc1cc([N+](=O)[O-])ccc1O` the entry was “inactive”.
With `CCCCN(CCCC)CCCC`, the call was inactive.
With `c1ccc2c(c1)ccc1ccccc12` the entry was “inactive”; with `N[C@@H](Cc1cc(I)c(Oc2cc(I)c(O)c(I)c2)c(I)c1)C(=O)O`, “inactive”; with `CCc1cccc(C)c1N`, “inactive”.
With `O=C(Oc1ccccc1)c1ccccc1` the entry was “inactive”; with `CC(C)c1ccc(S(=O)(=O)O)cc1`, “inactive”.
Consider `O=C(CC(C(=O)OC1CCCCC1)S(=O)(=O)O)OC1CCCCC1` (stereo not given), for which the outcome was inactive.
The value for `OCCOCCOCCO` was “inactive”; that for `CCCCC(CC)COC(=O)C(C#N)=C(c1ccccc1)c1ccccc1` (stereo not given) was “inactive”; that for `CCCCCC(N)=O` was “inactive”.
With `O=C(O)CC(C(=O)O)C(CC(=O)O)C(=O)O` (stereo not given) the entry was “inactive”; with `CCCC(C)=O`, “inactive”.
With `Cc1ccc2oc(=O)ccc2c1` the entry was “inactive”; with `OCc1cccnc1`, “inactive”; with `FC(F)(F)c1ccc(Cl)c(Cl)c1`, “inactive”.
As to `O=S(=O)(O)c1ccc2ccccc2c1`, the compound was classed as inactive.
The value for `COCCCOc1ccnc(CS(=O)c2nc3ccccc3[nH]2)c1C` (stereo not given) was “inactive”.
With `OCCOCCN1CCN(C2=Nc3ccccc3Sc3ccccc32)CC1` the entry was “inactive”; with `C=CCNC(N)=S`, “inactive”; with `CC(=O)c1ccccc1`, “inactive”.
With `CCCCOC(=O)COc1ccc(Cl)cc1Cl` the entry was “inactive”; with `C[Si](O[Si](C)(C)C)O[Si](C)(C)C`, “inactive”; with `O=C1CCC(N2C(=O)c3ccccc3C2=O)C(=O)N1` (stereo not given), “inactive”.
As for `O=[N+]([O-])c1ccc(/C=C/c2ccc([N+](=O)[O-])cc2S(=O)(=O)O)c(S(=O)(=O)O)c1`, the outcome was inactive.
The value for `COc1ccc(Cl)cc1C(=O)NCCc1ccc(S(=O)(=O)NC(=O)NC2CCCCC2)cc1` was “inactive”; that for `CC(=O)OCC(=O)[C@@]12N=C(C)O[C@@H]1C[C@H]1[C@@H]3CCC4=CC(=O)C=C[C@]4(C)[C@H]3[C@@H](O)C[C@@]12C` was “inactive”; that for `Nc1ccccc1[N+](=O)[O-]` was “inactive”.
With `C=C(C)C(=O)O[C@H]1C[C@@H]2CC[C@@]1(C)C2(C)C` the entry was “inactive”; with `CC1=CCC2CC1C2(C)C` (stereo not given), “inactive”.
The value for `COc1ccc2cc([C@H](C)C(=O)O)ccc2c1` was “inactive”; that for `CC(C)(N)CO` was “inactive”; that for `CC(=O)CC(=O)Nc1ccccc1C` was “inactive”.
As to `CN(C)CCC(c1ccc(Cl)cc1)c1ccccn1` (stereo not given), the outcome was inactive.
With `ON=C1CCCCC1` the entry was “inactive”.
